Hit rate of the full screen: of about 53,000 sequences, about 3,700 (7%) were called active.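 The calls were made as follows: active = gene knockdowns whose robust z-score for IL-1 alpha signal is at least 2 or at most -2, so actives lie on both sides; inactive = the rest.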 The full list was thinned out, with actives kept by preference.
Assay: Components of the Cytosolic LPS Sensing Pathway: Gene Identification via Genome-wide siRNA Screen;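 also: robust z of the log signal after scaling to non-targeting control siRNA wells of the plate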
Conditions: RAW264.7 macrophages, IL-1a HTRF, actives lie on both sides, screened at 100 nM (by protocol), cells primed 5 h with Pam3CSK4 first
Outline: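 Using IL-1a HTRF as read-out, the screen measured release from RAW264.7 cells after 48h siRNA knockdown (100 nM), 5 h Pam3CSK4 priming and 24 h cytosolic LipidA. Values were expressed relative to negative-control wells as robust z-scores.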

z-score, active:
GCUCAACAAAGCCUGUUCGTT against Zp3 2.35, GGCUGUUCGGGUGACUAUUTT against Il17re -2.83, CGAGGACUACUAGAAGAAATT against Trpc1 2.36, CCUACAGAGUACCCUGUCUTT against Gas2l2 -2.56, GGUCUAUUUGACCUCUUAATT against Bcl2l13 2.22, GGACCGGUGUAAGCUUCGATT against Hinfp 2.05, GUAUUUUACACUCUUGUGGTT against Olfr898 -2.31, GGAGCUGACGUGCUACUUATT against Speg 2.6, GGGAAUUUUGAAAAGGCUGTT against Nphp3 2.12, CGGCAACUCAACAAGCUUATT against Cbfa2t3 2.38, CGUCCAUAGAACAAUUGCATT against Rnase12 2.82, GGGACUGGACCCAUACAAUTT against Cox5b 4.27, GGAACUAAAUGUGAAACAUTT against Ift52 -2.07, GGGUUUCAACGGCUGUGACTT against Mef2d -2.73, GGAAGGAUUCUGGAAACAGTT against 2210409E12Rik -2.1, GGUGCGCUUCUAUGUUCCUTT against Ssrp1 2.38, GGCUAAAUUAUUGCGCAAATT against C1qbp 2.34, GGAAAACUGCUUUGAGCUGTT against Thap7 2.72, CCCAGGUAGUAUACAAGGUTT against Pcdh1 2.42, GCAGGUUUAACAACUUACUTT against Dmgdh 3.07, GGUGAUGGUGUAAAAUACATT against Dab2 4.98

z-score, inactive:
CCUCGAAACUCAUUUCCAGTT against Prkch -0.603, GCCUUCUGGCAAGAAUCUUTT against Krtap9-3 1.21, CCUGUUAAUGACACCCACGTT against Slc37a2 -0.886, GUUACAAAACAUCGGUGGGTT against Vsig2 1.06, GGAGGCUGUCUGUCUAAUATT against Trim39 0.25, GGUUCUGGUGGUGAAUGUGTT against Kcnd1 -1.51, GCCCAAUAGAAGCUGGAUGTT against Tex29 -1.99, GGGUUGAUCCCUUUGAUUCTT against Pld4 -0.268, GGGCAAGACUUAAUUUUGGTT against Dppa1 -0.36, GGAGUGUUACUAGAUGUCCTT against Spns3 0.394, GGGAGUUGUAGUAUUAGUATT against Zfp94 -1.19, CCUUAAGACCGGAUUUUUUTT against Cyp4f14 0.64, CCCUGCUAAAAUCGACCUGTT against Plekha8 -0.912, GGAAGAUUUGUUCUAUACUTT against Epgn 0.593, GGUGGACUUCGAGAACAUATT against Cyp2d26 0.75, GGCUAAGAAACUGAAGAGATT against Ccm2l -1.59, GCCCAAGACGAAAAGAUACTT against Mrpl9 0.662, GGUGAUCCAAGACUUCCAGTT against Actl6b 1.16, CCAUCUAUUACGGAACGGGTT against Olfr324 1.36, GGCUAACCACAUUUGCUUCTT against Zic4 0.759, GGUCUUUGAAUGGAACAAUTT against Aldh7a1 -1.04, GGCCACAGAGCCAAAGAUUTT against Cdca7 0.808, GGCCUGUUUUGUACUUUUATT against Polr3gl 0.149, GGUUUCAAGACAUUGAAAGTT against Arl14ep -0.424, GGAAUCAGCAAUGGACCCUTT against Parn -0.818, GCUUGUGUUUUAGAGCCGCTT against Mat1a 0.653, GGGUCCCAAACAAUAACUUTT against Aebp1 1.7, CCACGAGGAGCUCAUUUUCTT against Dhfr 0.385, CCUUCAAGAUAAAUUGACATT against Tango6 0.755, CGAGCUAACAGCAUUGCUGTT against Ajuba 0.532, GGCUGGAGAUCUCUCAAAGTT against Nkain2 1.64, GGUGAAGCAUCAGUGACAATT against Ubxn4 0.734, GUUCCUGCUGAUCAAGGACTT against Nsmce3 0.2, GCGCAGCACAGGUUUUGAATT against Klf10 -0.217, GCAGACUCUUCCAAGUAAUTT against Lrrc28 0.529, GCUUCGCUCGCAUUCUUAUTT against Rsrc1 -0.299, CCAGCUAUGUGUAUAAACCTT against Ppid -0.045, GGUUCGCCCUUGGAAAUGGTT against Dmap1 -0.258, GCCCAUUGAGUUUGAUUCATT against Itgav 1.57, GGCAGGUGAAUGUGGUAGATT against Btbd17 0.165, CGGUUCCAACCUUGAAAAATT against H1f10 -0.676, GGGCAAAAUACAAAAGGAGTT against Mlph -0.9, GGUCACACCCAUAAACUAATT against B630019K06Rik -0.167, GGCACAAUUAGCUAAGAAUTT against Abi3bp -1.87, GGCUGGAUGUCAGAUUGCATT against Olfr1389 -1.38, GAACAUCAUCUCACACUCATT against Olfr874 -0.000467, GAAUUACACACAGGCCUGATT against Olfr1048 0.306, CGGACAGAUACAAUAGCUATT against Zc3h4 -1.53, GGAAAAAUAGGGUGUUUUGTT against Tdg 1.96, GGAAAAAAUGGAAAACUGGTT against Polr1b -0.965, GGCCUUUAAUUUCUUACACTT against Akt1s1 -0.6, GGACAUUGCUGCCUAUAUCTT against Dynll2 0.452, GGCAAAACAACUUUAUUCCTT against Ucp2 1.14, GGCUAAAGCGAAAAAAAAGTT against Msl3 -0.114, GGACAACAUAUUCUGAUAATT against Stmnd1 1.68, GGCUCUCUGAGGAUUCGAATT against 4930544M13Rik -0.209, GGAUUUGGCUAUAUCAACATT against Rfc2 -1.56, GCCAGAACCGCAUAUUCUUTT against Cks2 -0.481, GGAACAGCUGUGAUUAACGTT against Prdx4 0.343, GGAGAUAAUCCUGAAUGGCTT against Hsd3b6 -1.18, CCCAUCAUUCCUUUCUUACTT against Ndfip2 0.193, CAGGGCAAGGUGAUAUCUGTT against Olfr1411 -0.428, GUUCUGCUUUUUGUCAUAUTT against Olfr1431 -0.79, GGUAUUUGUAAAUUUGAGGTT against Atl1 0.309, GGGUCAAAGAGAAAAAAGUTT against Hoxa13 -1.2, GGAACAAAUCCUGGAACUGTT against Zfp449 1.15, GGAAGGUAAAUGUCUGCUCTT against Selenok 0.289, GGAUGGUUACUAUCAGACUTT against Exoc3 0.187, GGUUUCGUCUUGAUAUCUATT against Trpc1 -0.417, CCAUAUAUGAUAGGAAACUTT against Pon2 -0.288, GGGCAAUGGGUGAUCUAAUTT against Phactr1 0.00934, CCUGAACCACUUGUUAAAUTT against Rnf10 0.124, GGUAGAAUCCGGUUACCACTT against Tox 0.704, CGGAAUGCCAAAGAUGUGGTT against Sult1d1 -0.872, GGCAGAACUCAAAUUCUUGTT against AW209491 -0.35, CCGAGUUCGGGUAUCUUGGTT against Grwd1 -0.885, GGAUUUCAACAGACAGGUGTT against Paip2b 0.877, GCUGAUUAGCCAUGUAAUUTT against Cebpg -0.481, GGACAUCAUAUUCGUUUUCTT against C130026L21Rik 1.12, GCGCAAAAGGACCUAUGAGTT against Rela -0.342, GGGUAUAUUUCCUUCCAGCTT against Dock4 -0.105, GAGGUUUGGCAGAAGUGCATT against Npff -1.95, GCUUUAUUCACUCACUUUCTT against Chsy3 0.814, GGACAUUGAGGAUUAUGUCTT against Med24 0.332, GGAGUAAAAAUGAGUAUGATT against Abcg3 0.534, GGAUGUCUAUUUUUGGUCATT against Esd -0.819

Reference: PubChem BioAssay AID1508600 (Functional Genomics Laboratory (NCATS/FGL), 2020)
